Experimental findings from PubChem BioAssay (NCATS) are described below.

Records with an inconclusive call do not appear. Activity calls are given as the source filed them. Unless noted, the call rests on the fitted dose curve; in most records, active means well fitted curve in the direction sought with a large enough effect; inconclusive means small, poorly fitted or top-dose-only effect, or another doubt; inactive means no such curve, though single readings can be large; an effect the other way counts as inactive or inconclusive.

A short description of assay [1]: Quantitative high throughput screen for delayed death inhibitors of the malarial parasite plastid, 96 hour incubation (AID 488745). Further: nearly all actives have a fitted effect of over 70% in size. Further: potency means the concentration at half of the fitted maximal effect. The essentials:
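Readout is firefly luciferase luminescence from an integrated reporter in P. falciparum; lower signal marks inhibited growth. Cultures at 2% hematocrit and 0.1% parasitemia were treated with compound across two generations (96 h, 37 C, 5% CO2).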

A short description of assay [2]: Quantitative high throughput screen for delayed death inhibitors of the malarial parasite plastid, 48 hour incubation (AID 488752). Further: nearly all actives have a fitted effect of over 65% in size. Further: potency means the concentration at half of the fitted maximal effect. The essentials: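 First, compound was pinned into RPMI 1640 medium containing 0.5% Albumax. Next, reporter-parasite-infected erythrocytes were added to 2% hematocrit and 0.1% parasitemia. After 48 h at 37 C under 5% CO2, luciferase detection reagent was added and luminescence read.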

The target of assay [3] is Thioredoxin reductase 1, cytoplasmic (Rattus norvegicus) (UniProt O89049). The assay is described as follows: qHTS Assay for Substrates of Mammalian Selenoprotein Thioredoxin Reductase 1 (TrxR1) (AID 488772).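 Further: series mostly up to about 57 µM; 0% is about no effect; a drop in NADPH fluorescence below the no-compound background marks a TrxR1 substrate.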 The essentials:
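In this dual-purpose format, potential substrates are identified from the first fluorescence read after selenite addition, not from the 8-minute delta. Rat enzyme is preincubated with NADPH and then with compound at ~22 deg C.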
In general terms: qHTS replaces the single test concentration by a dilution series.

For assay [4] the target is unchanged. The assay is described as follows: qHTS Assay for Inhibitors of Mammalian Selenoprotein Thioredoxin Reductase 1 (TrxR1) (AID 488773). Further: nearly all actives have a fitted effect of over 40% in size. Further: potency means the concentration at half of the fitted maximal effect. To be noted: Potency: inhibition. In short, it runs like this: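 Inhibition is scored from the loss of NADPH fluorescence between first and last reads of an 8-min kinetic run. Selenite (400 uM) was the substrate, added after 15 min compound preincubation at room temperature.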

The target in assay [5] is M-phase phosphoprotein 8 (Homo sapiens) (UniProt Q99549). The experiment in a line: qHTS Validation Assay for Inhibitors for MPP8 Chromodomain Interactions with Methylated Histone Tails (AID 488949). Further: nearly all actives have a fitted effect of over 55% in size. Further: potency means the concentration at half of the fitted maximal effect. In short, it runs like this:
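AlphaScreen read-out: streptavidin donor and nickel chelate acceptor beads (final 10 ug/mL), 30 min in the dark at RT. Complex of 50 nM MPP8 and 50 nM b-H3(1-18)K9me3 peptide had been exposed to compounds for 30 min beforehand.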

Assay [6] has as its target Methanococcus maripaludis chaperonin (MmCpn) (UniProt Q6LX38). The assay is described as follows: High-Throughput Screening for Modulators of Cytosolic Chaperonin Activity: MmCpn Primary Screen (AID 488978). Further: 0% is about no effect. In short, it runs like this: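 ADP formation read by HTRF Transcreener, 665/590 nm emission after 320 nm excitation. Enzyme: archaeal chaperonin at 50 nM final; substrate ATP 30 uM final; 10 min, 37C, after 5 min compound preincubation at RT.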

The target in assay [7] is Transient receptor potential cation channel subfamily V member 1 (Homo sapiens) (UniProt Q8NER1). The experiment in a line: HTS Assay for Compounds that Act as Enhancers of the Vanilloid Receptor 1 (AID 488979). Further: 0% is about no effect. In short, it runs like this: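 TRPV1-expressing cells loaded with Fluo-8 calcium dye; compounds added and calcium influx read kinetically for 3 min (agonist phase), then capsaicin at EC20 added and read 2 min more for enhancement. Fluorescence ex 480/em 520 nm.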

Assay [8] concerns the target Thyrotropin receptor (Homo sapiens) (UniProt P16473). The assay is described as follows: qHTS Assay for Antagonists of the Thyroid Stimulating Hormone Receptor (AID 488980). Further: series mostly up to about 58 µM; 0% is about no effect. The essentials: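 TSHR-HEK293 cells; 70 uM RO 20-1724 PDE inhibitor; compound + EC80 TSH (4 nM final); anti-cAMP cryptate antibody/cAMP-d2 in lysis buffer, 30 min RT; HTRF 665/620 nm read.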
The target of assay [9] is D(1A) dopamine receptor (Homo sapiens) (UniProt P21728). The experiment in a line: HTS Assay for Allosteric Agonists of the Human D1 Dopamine Receptor: Primary Screen for Agonists (AID 488981). Further: potency means the concentration at half of the fitted maximal effect. On activation: 0% is about no effect. The essentials: (§1)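 Tetracycline-induced HEK293 T-REx cells force-coupled to calcium signalling were incubated overnight at 30 C and dye-loaded at room temperature. Calcium flux over 180 s after compound addition flagged agonists; a further 180 s read after EC20 dopamine flagged potentiators.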

Assay [10] has the same target. The experiment in a line: HTS Assay for Allosteric Agonists of the Human D1 Dopamine Receptor: Primary Screen for Potentiators (AID 488982). Further: 0% is about no effect. In short, it runs like this:
as §1

Assay [11] concerns the target ATPase family AAA domain-containing protein 5 (Homo sapiens) (UniProt Q96QE3). The assay is described as follows: Validation screen for small molecules that inhibit ELG1-dependent DNA repair in human embryonic kidney (HEK293T) cells expressing luciferase-tagged ELG1 (AID 493107). Further: nearly all actives have a fitted effect of over 70% in size. Further: potency means the concentration at half of the fitted maximal effect. In short, it runs like this:
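Cells are dispensed in 1536-well format, then 5-fluorouridine and compound are pinned in. After a 16 hr incubation at 37 °C and 5% CO2, ONE-Glo is added and luciferase measured on a CCD imager.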

Assay [12] concerns the target Thyrotropin-releasing hormone receptor (Homo sapiens) (UniProt P34981). The assay is described as follows: qHTS for Small Molecule Agonists and Allosteric Enhancers of Human TRH Receptor: Validation Screen for Agonists (AID 493127;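 active means calcium activation more than 3 SD above the typical response in the agonist read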;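 further: intracellular calcium rise by fluo-8 fluorescence before TRH EC20 addition; 0% is about no effect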). The following applies: TRH receptor agonist cell assay; at 2 µM; stronger effect = higher value. In short, it runs like this:
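Compounds are added by online pintool to dye-loaded TRHR cells while fluorescence is recorded every second. A rise in calcium signal during the agonist read marks activation; a later 10 nM TRH addition (EC20) serves the separate enhancer mode.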

Assay [13] in a line: qHTS for Inhibitors of Cell Surface uPA Generation: Validation Assay (AID 493164).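 Further: RAW 264.7 macrophage cells exposed to compound for 18 h; 0% is about no effect.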 The essentials:
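ATP-Lite luminescence read-out: ATP remains high when uPA activity-dependent LF translocation into the cytoplasm is blocked. RAW 264.7 cells, 18 h compound exposure at 37 C; 7-point titration, 2.45 nM to 38.3 uM final.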

Assay [14] addresses Flap endonuclease 1 (Homo sapiens) (UniProt P39748). The experiment in a line: qHTS Validation Assay for the Inhibitors of Human Flap endonuclease 1 (FEN1) (AID 488816). Further: potency means the concentration at half of the fitted maximal effect. The essentials: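 Steps: add FEN1 (10 nM reagent) or buffer only; pin compounds; hold 15 min at room temperature; start with substrate, 50 nM final; read at 0 and 15 min; correct, normalize and fit a four-parameter Hill curve.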

Assay [15] deals with D(1A) dopamine receptor (Homo sapiens) (UniProt P21728). The assay is described as follows: HTS Assay for Allosteric Agonists of the Human D1 Dopamine Receptor: Primary Screen for Antagonists (AID 488983).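 Further: calcium flux response to an EC80 dopamine challenge measured with no-wash dye; on the % scale 0 is the no-effect control and ±100 the full control effect; nearly all actives have a fitted effect of over 65% in size.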 In short, it runs like this: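 Kinetic fluorescence at 1 cycle/sec tracked intracellular calcium in force-coupled, tetracycline-inducible HEK293 T-REx D1 cells. Loss of response to an EC80 dopamine dose, given 180 s after compound, marked antagonists.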

Assay [16] can be described thus: Validation screen for small molecules that induce genotoxicity in human embryonic kidney (HEK293T) cells expressing luciferase-tagged ELG1 (AID 493106). Further: 0% is about no effect. The essentials:
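Cells were dispensed at 2,000 per well, then 23 nL compound or DMSO was pinned in. After 16 hr at 37 °C and 5% CO2, ONE-Glo reagent was added. Luciferase activity was measured following 30 min at room temperature.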

Assay [17] in a line: Nrf2 qHTS screen for inhibitors: Validation (AID 493153; active means well fitted inhibition curve with a large enough effect in the main read-out, with a control signal flat, not every such curve was filed as active). The following applies: Potency: luciferase luminescence; viability change: measured here: cytotoxicity max response. In short, it runs like this:
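A549 ARE_Fluc, 5% FBS OPTI-MEM; cpd titration, 18-24 h, 37°C/5% CO2. Read 1: CellTiter-Fluor (Ex 405/Em 525), cytotox. Read 2: luciferase lum, Nrf2 activity.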

For assay [18], the target named is Chromobox protein homolog 1 (Homo sapiens) (UniProt P83916). The experiment in a line: qHTS Validation Assay for Inhibitors of HP1-beta Chromodomain Interactions with Methylated Histone Tails (AID 488953).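 Further: loss of AlphaScreen luminescence from HP1-beta binding biotinylated H3K9me3 peptide; series mostly up to about 110 µM; on the % scale 0 is the no-effect control and ±100 the full control effect; nearly all actives have a fitted effect of over 50% in size.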 The essentials: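 Disruption of preformed HP1-beta:H3K9me3 peptide complexes (both 50 nM, PBS pH 7.4 with 0.01% Tween-20) is measured by AlphaScreen after 30 min compound exposure at room temperature, using streptavidin donor and nickel chelate acceptor beads at 10 ug/mL final.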
Chromobox protein homolog 1 (Homo sapiens), sequence (P83916 whole entry, looked up): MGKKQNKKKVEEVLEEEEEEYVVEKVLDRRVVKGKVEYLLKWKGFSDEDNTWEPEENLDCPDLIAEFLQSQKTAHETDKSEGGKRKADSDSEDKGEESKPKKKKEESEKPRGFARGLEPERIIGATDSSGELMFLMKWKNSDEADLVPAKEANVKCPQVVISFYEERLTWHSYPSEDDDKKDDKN

Methanococcus maripaludis chaperonin (MmCpn), sequence (Q6LX38 1-543): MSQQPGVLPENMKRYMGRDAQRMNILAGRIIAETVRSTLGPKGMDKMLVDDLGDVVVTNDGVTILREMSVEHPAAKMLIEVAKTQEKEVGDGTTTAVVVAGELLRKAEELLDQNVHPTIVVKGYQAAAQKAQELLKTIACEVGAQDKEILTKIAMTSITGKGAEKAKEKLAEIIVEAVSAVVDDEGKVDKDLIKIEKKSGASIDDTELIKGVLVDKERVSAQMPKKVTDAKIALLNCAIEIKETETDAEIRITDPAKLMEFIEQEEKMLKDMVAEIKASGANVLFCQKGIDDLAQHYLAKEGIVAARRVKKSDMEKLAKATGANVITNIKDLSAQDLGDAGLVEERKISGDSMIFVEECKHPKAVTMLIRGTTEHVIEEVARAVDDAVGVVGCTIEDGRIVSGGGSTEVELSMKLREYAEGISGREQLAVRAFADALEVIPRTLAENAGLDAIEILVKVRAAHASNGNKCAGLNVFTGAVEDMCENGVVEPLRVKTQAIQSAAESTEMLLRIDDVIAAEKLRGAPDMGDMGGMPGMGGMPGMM
Transient receptor potential cation channel subfamily V member 1 (Homo sapiens), sequence (Q8NER1 whole entry, looked up): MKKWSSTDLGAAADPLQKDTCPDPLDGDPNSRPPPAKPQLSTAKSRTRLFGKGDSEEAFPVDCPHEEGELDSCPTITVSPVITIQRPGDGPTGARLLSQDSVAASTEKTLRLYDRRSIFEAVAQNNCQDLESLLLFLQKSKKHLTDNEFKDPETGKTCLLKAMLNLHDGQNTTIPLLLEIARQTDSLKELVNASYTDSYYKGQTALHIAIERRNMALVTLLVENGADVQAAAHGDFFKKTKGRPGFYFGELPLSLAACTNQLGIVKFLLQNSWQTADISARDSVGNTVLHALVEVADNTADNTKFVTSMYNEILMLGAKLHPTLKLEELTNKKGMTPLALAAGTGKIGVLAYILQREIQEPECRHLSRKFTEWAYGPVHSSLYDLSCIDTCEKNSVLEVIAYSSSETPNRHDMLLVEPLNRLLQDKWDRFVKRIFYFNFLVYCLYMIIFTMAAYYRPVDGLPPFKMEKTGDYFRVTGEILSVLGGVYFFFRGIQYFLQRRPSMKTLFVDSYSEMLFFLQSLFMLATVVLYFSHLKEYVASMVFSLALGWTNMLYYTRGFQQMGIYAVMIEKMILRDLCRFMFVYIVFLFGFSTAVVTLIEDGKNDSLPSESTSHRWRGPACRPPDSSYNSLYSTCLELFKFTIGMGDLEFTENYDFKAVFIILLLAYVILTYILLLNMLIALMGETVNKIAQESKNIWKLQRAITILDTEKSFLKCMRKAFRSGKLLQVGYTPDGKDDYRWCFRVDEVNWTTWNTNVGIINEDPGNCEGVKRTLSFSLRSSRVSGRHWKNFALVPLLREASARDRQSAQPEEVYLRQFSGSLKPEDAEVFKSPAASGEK
M-phase phosphoprotein 8 (Homo sapiens), sequence (Q99549 whole entry, looked up): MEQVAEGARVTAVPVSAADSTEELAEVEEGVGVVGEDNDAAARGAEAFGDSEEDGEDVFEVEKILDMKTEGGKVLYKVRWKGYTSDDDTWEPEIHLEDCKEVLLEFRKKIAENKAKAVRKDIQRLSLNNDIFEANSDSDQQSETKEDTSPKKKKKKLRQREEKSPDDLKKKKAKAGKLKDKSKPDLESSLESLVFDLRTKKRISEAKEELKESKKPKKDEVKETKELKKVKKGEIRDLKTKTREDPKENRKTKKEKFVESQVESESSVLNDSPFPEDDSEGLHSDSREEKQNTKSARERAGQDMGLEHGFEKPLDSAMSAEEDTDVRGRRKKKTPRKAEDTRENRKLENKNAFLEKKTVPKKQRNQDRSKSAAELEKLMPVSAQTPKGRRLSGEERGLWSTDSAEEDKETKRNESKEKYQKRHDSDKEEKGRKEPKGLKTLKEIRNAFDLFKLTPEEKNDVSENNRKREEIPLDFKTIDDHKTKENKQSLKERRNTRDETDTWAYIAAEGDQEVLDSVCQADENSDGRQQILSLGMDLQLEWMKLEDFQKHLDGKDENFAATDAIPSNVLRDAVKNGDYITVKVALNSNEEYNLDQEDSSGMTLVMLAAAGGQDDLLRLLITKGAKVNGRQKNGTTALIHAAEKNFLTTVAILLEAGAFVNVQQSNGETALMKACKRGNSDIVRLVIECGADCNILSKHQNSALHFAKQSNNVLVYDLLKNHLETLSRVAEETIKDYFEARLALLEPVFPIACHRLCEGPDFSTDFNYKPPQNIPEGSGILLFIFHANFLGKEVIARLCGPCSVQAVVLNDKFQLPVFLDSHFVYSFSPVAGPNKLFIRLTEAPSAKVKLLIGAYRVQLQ
ATPase family AAA domain-containing protein 5 (Homo sapiens), sequence (Q96QE3 whole entry, looked up, the tested form may be a part): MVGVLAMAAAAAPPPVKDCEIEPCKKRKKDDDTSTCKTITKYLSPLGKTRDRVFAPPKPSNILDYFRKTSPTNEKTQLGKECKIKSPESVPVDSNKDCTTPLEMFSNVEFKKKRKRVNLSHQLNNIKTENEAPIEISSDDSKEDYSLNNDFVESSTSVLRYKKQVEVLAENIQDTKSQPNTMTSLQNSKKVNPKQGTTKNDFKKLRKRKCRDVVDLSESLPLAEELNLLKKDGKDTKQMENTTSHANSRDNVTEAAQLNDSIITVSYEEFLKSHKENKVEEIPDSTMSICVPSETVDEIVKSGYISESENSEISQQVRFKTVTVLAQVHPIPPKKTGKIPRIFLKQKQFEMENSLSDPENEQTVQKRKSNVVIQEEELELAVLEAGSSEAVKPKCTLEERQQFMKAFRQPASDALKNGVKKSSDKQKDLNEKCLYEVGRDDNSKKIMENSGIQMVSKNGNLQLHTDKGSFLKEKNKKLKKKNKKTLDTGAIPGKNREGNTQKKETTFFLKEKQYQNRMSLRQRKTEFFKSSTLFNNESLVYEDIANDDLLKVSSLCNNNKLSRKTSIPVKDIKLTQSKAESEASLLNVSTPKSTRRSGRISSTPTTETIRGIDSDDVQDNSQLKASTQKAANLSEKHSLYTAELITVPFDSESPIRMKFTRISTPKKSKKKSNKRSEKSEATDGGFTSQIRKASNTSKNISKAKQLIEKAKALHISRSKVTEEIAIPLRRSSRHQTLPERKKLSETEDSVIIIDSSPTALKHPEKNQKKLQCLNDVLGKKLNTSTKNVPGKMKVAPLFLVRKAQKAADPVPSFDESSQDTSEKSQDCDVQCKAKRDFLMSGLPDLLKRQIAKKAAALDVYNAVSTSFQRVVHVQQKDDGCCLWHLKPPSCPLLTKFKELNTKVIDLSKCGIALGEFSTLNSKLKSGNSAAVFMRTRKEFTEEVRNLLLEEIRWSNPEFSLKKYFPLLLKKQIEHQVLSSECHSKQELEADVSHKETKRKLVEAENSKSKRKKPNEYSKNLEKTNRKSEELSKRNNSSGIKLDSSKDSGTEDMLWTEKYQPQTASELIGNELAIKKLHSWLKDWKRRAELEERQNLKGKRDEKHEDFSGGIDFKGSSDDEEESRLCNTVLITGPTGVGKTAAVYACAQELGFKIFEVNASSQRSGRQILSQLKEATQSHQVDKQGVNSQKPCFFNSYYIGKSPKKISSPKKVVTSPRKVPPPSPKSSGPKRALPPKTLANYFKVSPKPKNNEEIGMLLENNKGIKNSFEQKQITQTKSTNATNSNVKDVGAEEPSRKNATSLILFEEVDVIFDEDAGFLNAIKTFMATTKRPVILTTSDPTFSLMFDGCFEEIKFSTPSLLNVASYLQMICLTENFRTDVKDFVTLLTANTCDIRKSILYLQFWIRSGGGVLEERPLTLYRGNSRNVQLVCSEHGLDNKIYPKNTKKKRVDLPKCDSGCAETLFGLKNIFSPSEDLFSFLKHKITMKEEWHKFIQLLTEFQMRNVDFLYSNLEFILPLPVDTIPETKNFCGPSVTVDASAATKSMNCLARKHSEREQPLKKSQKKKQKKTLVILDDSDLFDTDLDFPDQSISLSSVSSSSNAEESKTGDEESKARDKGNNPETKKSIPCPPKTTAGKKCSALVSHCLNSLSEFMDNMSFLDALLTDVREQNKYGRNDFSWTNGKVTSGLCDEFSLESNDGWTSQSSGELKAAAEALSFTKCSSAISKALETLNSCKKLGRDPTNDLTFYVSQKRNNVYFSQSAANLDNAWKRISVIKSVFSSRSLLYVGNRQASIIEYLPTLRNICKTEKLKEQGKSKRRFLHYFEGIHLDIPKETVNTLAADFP
Flap endonuclease 1 (Homo sapiens), sequence (P39748 whole entry, looked up): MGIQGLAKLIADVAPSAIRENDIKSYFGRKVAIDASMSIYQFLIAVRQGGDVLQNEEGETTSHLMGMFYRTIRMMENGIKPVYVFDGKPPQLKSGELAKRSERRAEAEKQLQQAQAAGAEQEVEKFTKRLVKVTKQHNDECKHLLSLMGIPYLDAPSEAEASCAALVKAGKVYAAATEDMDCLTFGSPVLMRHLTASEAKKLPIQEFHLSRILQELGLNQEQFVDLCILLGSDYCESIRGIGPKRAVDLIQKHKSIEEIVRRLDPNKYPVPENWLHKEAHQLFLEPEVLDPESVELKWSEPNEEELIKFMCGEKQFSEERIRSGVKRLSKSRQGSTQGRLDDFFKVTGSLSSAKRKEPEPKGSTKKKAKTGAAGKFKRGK
Thyrotropin-releasing hormone receptor (Homo sapiens), sequence (P34981 whole entry, looked up): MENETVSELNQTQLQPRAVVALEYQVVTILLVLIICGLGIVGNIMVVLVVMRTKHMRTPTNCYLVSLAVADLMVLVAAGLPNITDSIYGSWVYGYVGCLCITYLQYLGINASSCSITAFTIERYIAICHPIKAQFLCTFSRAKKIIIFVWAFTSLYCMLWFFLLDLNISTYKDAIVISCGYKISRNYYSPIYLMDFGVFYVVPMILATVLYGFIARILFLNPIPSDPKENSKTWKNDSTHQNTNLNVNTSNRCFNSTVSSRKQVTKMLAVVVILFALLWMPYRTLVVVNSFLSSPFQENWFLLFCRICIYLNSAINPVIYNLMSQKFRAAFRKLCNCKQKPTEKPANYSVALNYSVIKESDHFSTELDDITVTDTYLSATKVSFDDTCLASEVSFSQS

With `O=[N+]([O-])c1ccc2nc(N3CCNCC3)ccc2c1`, the Potency result in [1], in assay [2], in [4], in [5], in assay [9] and in [10] was “inactive” each time. Besides, the Potency result in [11] was “inactive”. Besides, the call in assay [3], in [6], in assay [7], in [8] and in [13] was inactive. The activation in [12] is 1.44% (inactive).
For `COc1ccc2[nH]c3c(c2c1)CCNC3`, the Potency entry in assay [1], in assay [2], in assay [4], in assay [14], in assay [5] and in assay [9] was “inactive” in each case. The Potency entry in assay [10], in assay [15], in assay [16] and in assay [11] was “inactive” throughout. Further, the outcome in assay [3], in assay [6], in assay [7] and in [13] was inactive. Further, the activation in [12] is 1.56% (inactive).
`C[N+](C)(C)CCOC(=O)CBr`: the Potency entry in assay [1], in assay [2], in [4], in assay [5], in assay [9] and in assay [10] was “inactive” throughout. In addition, the Potency entry in assay [15], in [11] and in assay [17] was “inactive” throughout. For the same compound, the result in [6], in assay [7] and in assay [13] was inactive. Further, the activation in assay [12] was 1.06% (inactive). Besides, the viability change in [17] is -12.9%.
On to `c1ccc2c(c1)[I+]c1ccccc1-2`, for which the Potency in [1] is 131 nM (active); in [2], 147 nM (active); in assay [11] it was 10300 nM (active). The call in assay [3], in assay [6], in [7], in assay [8] and in assay [13] was inactive. In addition, the Potency result in [5], in [18], in [9], in assay [10], in assay [15] and in assay [16] was “inactive” in each case. In addition, the activation in [12] was -4.44% (inactive).
With `Cc1c2ccncc2c(C)c2c1[nH]c1ccccc12`, the Potency in assay [1] is 1170 nM (active); in assay [2], 1850 nM (active); in [14] it was 10600 nM (active); in assay [9], 10000 nM (active); in [11], 16400 nM (active). Moreover, the compound was called inactive in assay [3], in [6], in assay [7] and in assay [13]. In addition, the Potency entry in [5], in assay [10] and in assay [15] was “inactive” in each case. The activation in [12] was 28.2% (inactive).
In the case of `CC(C)(C)c1cc(C=C(C#N)C#N)cc(C(C)(C)C)c1O`, the Potency was 1850 nM (active) in [1]; 1470 nM (active) in assay [2]; 16800 nM (active) in assay [4]; 10000 nM (active) in [5]; 2310 nM (active) in assay [11]. For the same compound, the Potency entry in [14], in assay [9] and in assay [10] was “inactive” in each case. Also, the result in [6], in [7], in [8] and in [13] was inactive. Further, in assay [12], the activation is 0.125% (inactive).
Turning to `N[C@@]1(C(=O)O)CC[C@@H](C(=O)O)C1`, the Potency result in assay [1], in [2], in assay [4], in assay [5], in assay [18] and in assay [9] was “inactive” in each case. Moreover, the Potency entry in assay [10], in assay [15], in [16], in [11] and in [17] was “inactive” each time. Besides, the call in assay [3], in [6], in [7] and in [13] was inactive. Also, in [12], the activation was -0.25% (inactive). Moreover, the viability change in assay [17] was determined as 4.39%.
